In PubChem BioAssay:

Assay: PSAC antagonists in infected red cells, primary screen, cell-based, P. falciparum Indochina, OD700, 18 h (AID 1157)
Conditions: P. falciparum Indochina infected erythrocytes, osmotic lysis OD700, 18 h; higher = more signal, called active from +8 up or from −8 down

z-score, inactive:
NC(=O)[C@@H]1[C@H]2C(=O)O[C@H](c3ccccc3)[C@H](c3ccccc3)N2[C@H](c2ccc(O)cc2)[C@@]12C(=O)Nc1ccc(C#CC3(O)CCCCCC3)cc12 0.812, CCOC(=O)C[C@H]1[C@H](OC(=O)Cc2ccc3c(c2)OCO3)[C@@H](NC(=O)c2ccc3ccccc3c2)c2cc(OCCCO)ccc2N1C(=O)c1ccccc1 0.26, CN(C)C(=O)[C@]1(Cc2ccccc2N=[N+]=[N-])N=C(c2ccc(OCCCO)cc2)O[C@@H]1c1ccccc1 2.53, COC(=O)c1c(CC[C@@H](CO)NC(=O)N[C@@H](C)Cn2cc(C3(O)CCCCC3)nn2)oc(C(C)=O)c1C(=O)OC -1.01, O=C1C2C=CC(C(O)c3ccc(F)cc3)N(Nc3ccccc3F)C2C(=O)N1c1ccccc1 (stereo not given) 0.998, O=C(c1ccccc1)N1Cc2ccccc2[C@@H]2OC(c3ccc(OCCCO)cc3)=N[C@]2(Cc2ccccc2)C1=O 1.23, C=C(COC)/C(=C/C[C@H](OC(=O)c1ccncc1)c1ccc(OCCO)cc1)c1cnc2ccccc2c1 0.848, COCCOC(=O)N1C(=O)[C@@]2(c3cc(C#CCNC(N)=O)ccc31)[C@H](C(=O)NC[C@H](O)c1ccccc1)[C@H]1C(=O)O[C@H](c3ccccc3)[C@H](c3ccccc3)N1[C@@H]2c1ccccc1OCCO 0.317, COc1ccc([C@H]2C[C@H]3C(Br)=C[C@@H]2C(=O)[C@]32CO2)cc1 0.207, C=CCOC(=O)[C@@H]1[C@H]2C(=O)O[C@H](c3ccccc3)[C@H](c3ccccc3)N2[C@H](c2ccc(OCCOC(=O)[C@@H]3C[C@@H]4C(=O)N[C@@H](Cc5ccccc5)C(=O)N4[C@@H]3c3ccc(O)cc3)cc2)[C@@]12C(=O)Nc1ccc(I)cc12 1.14
